# In publication PMC11006913:
# Positions count from the first letter of the chain named.
# Assays:
# Test in all cases: PBM; 200 nM protein, PBS
# Details in all cases: dsDNA, one strand shown
# VENTX [1] = target: T1, VENTX (Homo sapiens, UniProt O95231 78-163, R121Q)
# T1 sequence: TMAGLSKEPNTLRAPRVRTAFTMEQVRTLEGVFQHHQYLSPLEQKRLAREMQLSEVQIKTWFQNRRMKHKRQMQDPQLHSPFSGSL
# VENTX [2] = target: T2, VENTX (Homo sapiens, UniProt O95231 78-163)
# T2 sequence: T1 sequence with Q44R
# VENTX [3] = target: T3, VENTX (Homo sapiens, UniProt O95231 78-163, Y115F)
# T3 sequence: T1 sequence with Y38F, Q44R
# HOXA2 [4] = target: HOXA2 (Homo sapiens, UniProt O43364 129-215, R185T)
# Sequence of HOXA2 (Homo sapiens, UniProt O43364 129-215, R185T) (O43364 129-215 R185T): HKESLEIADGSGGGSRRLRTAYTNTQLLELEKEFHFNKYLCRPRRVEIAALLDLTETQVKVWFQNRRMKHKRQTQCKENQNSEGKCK
# HOXA2 [5] = target: HOXA2 (Homo sapiens, UniProt O43364 129-215, R185K)
# Sequence of HOXA2 (Homo sapiens, UniProt O43364 129-215, R185K) (O43364 129-215 R185K): as the sequence (O43364 129-215 R185T) above, with T57K counted along it
# HOXA2 [6] = target: HOXA2 (Homo sapiens, UniProt O43364 129-215, Y150S)
# Sequence of HOXA2 (Homo sapiens, UniProt O43364 129-215, Y150S) (O43364 129-215 Y150S): as the sequence (O43364 129-215 R185T) above, with Y22S, T57R counted along it
# HOXA2 [7] = target: HOXA2 (Homo sapiens, UniProt O43364 129-215)
# Sequence of HOXA2 (Homo sapiens, UniProt O43364 129-215) (O43364 129-215): as the sequence (O43364 129-215 R185T) above, with T57R counted along it
# NKX2-6 [8] = target: T4, NKX2-6 (Homo sapiens, UniProt A6NCS4 118-204, R150C)
# T4 sequence: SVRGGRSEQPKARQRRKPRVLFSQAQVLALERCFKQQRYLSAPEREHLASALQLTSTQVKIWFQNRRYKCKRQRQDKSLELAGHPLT
# MSX2 [9] = target: MSX2 (Homo sapiens, UniProt P35548 130-214, R199I)
# Sequence of MSX2 (Homo sapiens, UniProt P35548 130-214, R199I) (P35548 130-214 R199I): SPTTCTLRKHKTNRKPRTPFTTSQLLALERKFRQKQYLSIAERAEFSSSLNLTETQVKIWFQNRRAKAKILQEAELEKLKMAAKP
# MSX2 [10] = target: MSX2 (Homo sapiens, UniProt P35548 130-214)
# Sequence of MSX2 (Homo sapiens, UniProt P35548 130-214) (P35548 130-214): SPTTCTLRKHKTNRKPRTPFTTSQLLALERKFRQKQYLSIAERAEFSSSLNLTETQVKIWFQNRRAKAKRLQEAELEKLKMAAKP
# MSX2 [11] = target: MSX2 (Homo sapiens, UniProt P35548 130-214, F161Y)
# Sequence of MSX2 (Homo sapiens, UniProt P35548 130-214, F161Y) (P35548 130-214 F161Y): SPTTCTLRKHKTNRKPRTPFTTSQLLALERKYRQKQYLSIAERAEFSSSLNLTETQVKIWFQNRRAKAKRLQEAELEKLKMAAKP
# HOXB6 [12] = target: HOXB6 (Homo sapiens, UniProt P17509 132-218, K202E)
# Sequence of HOXB6 (Homo sapiens, UniProt P17509 132-218, K202E) (P17509 132-218 K202E): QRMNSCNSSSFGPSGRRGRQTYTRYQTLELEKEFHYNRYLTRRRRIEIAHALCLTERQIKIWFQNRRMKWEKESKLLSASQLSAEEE
# HOXB6 [13] = target: HOXB6 (Homo sapiens, UniProt P17509 132-218)
# Sequence of HOXB6 (Homo sapiens, UniProt P17509 132-218) (P17509 132-218): as the sequence (P17509 132-218 K202E) above, with E71K counted along it
# VAX1 [14] = target: VAX1 (Homo sapiens, UniProt Q5SQQ9 86-172)
# Sequence of VAX1 (Homo sapiens, UniProt Q5SQQ9 86-172) (Q5SQQ9 86-172): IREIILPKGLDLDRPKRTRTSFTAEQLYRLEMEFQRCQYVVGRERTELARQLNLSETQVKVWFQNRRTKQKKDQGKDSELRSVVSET
# VAX1 [15] = target: VAX1 (Homo sapiens, UniProt Q5SQQ9 86-172, T142I)
# Sequence of VAX1 (Homo sapiens, UniProt Q5SQQ9 86-172, T142I) (Q5SQQ9 86-172 T142I): as the sequence (Q5SQQ9 86-172) above, with T57I counted along it
# VAX1 [16] = target: VAX1 (Homo sapiens, UniProt Q5SQQ9 86-172, K157R)
# Sequence of VAX1 (Homo sapiens, UniProt Q5SQQ9 86-172, K157R) (Q5SQQ9 86-172 K157R): as the sequence (Q5SQQ9 86-172) above, with K72R counted along it
# ALX3 [17] = target: ALX3 (Homo sapiens, UniProt O95076 139-225, N203Q)
# Sequence of ALX3 (Homo sapiens, UniProt O95076 139-225, N203Q) (O95076 139-225 N203Q): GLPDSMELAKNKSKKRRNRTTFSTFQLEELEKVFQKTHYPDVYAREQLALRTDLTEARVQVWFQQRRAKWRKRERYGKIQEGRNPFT
# ALX3 [18] = target: ALX3 (Homo sapiens, UniProt O95076 139-225)
# Sequence of ALX3 (Homo sapiens, UniProt O95076 139-225) (O95076 139-225): as the sequence (O95076 139-225 N203Q) above, with Q65N counted along it
# ALX3 [19] = target: ALX3 (Homo sapiens, UniProt O95076 139-225, L168Q)
# Sequence of ALX3 (Homo sapiens, UniProt O95076 139-225, L168Q) (O95076 139-225 L168Q): as the sequence (O95076 139-225 N203Q) above, with L30Q, Q65N counted along it
# ALX3 [20] = target: ALX3 (Homo sapiens, UniProt O95076 139-225, L168V)
# Sequence of ALX3 (Homo sapiens, UniProt O95076 139-225, L168V) (O95076 139-225 L168V): as the sequence (O95076 139-225 N203Q) above, with L30V, Q65N counted along it
# ALX3 [21] = target: ALX3 (Homo sapiens, UniProt O95076 139-225, N203S)
# Sequence of ALX3 (Homo sapiens, UniProt O95076 139-225, N203S) (O95076 139-225 N203S): as the sequence (O95076 139-225 N203Q) above, with Q65S counted along it
# NKX2-6 [22] = target: T5, NKX2-6 (Homo sapiens, UniProt A6NCS4 118-204)
# T5 sequence: T4 sequence with C33R
# NKX2-6 [23] = target: T6, NKX2-6 (Homo sapiens, UniProt A6NCS4 118-204, F151L)
# T6 sequence: T4 sequence with C33R, F34L
sequence,measurement,setting,value
GCTTATTA,binding signal,VENTX [1],"10.2 upbm affinity estimate (log intensity, higher = more binding, comparable within an allelic series)"
same,binding signal,VENTX [2],"10.8 upbm affinity estimate (log intensity, higher = more binding, comparable within an allelic series)"
same,binding signal,VENTX [3],"10.3 upbm affinity estimate (log intensity, higher = more binding, comparable within an allelic series)"
same,binding signal,HOXA2 [4],"10.9 upbm affinity estimate (log intensity, higher = more binding, comparable within an allelic series)"
same,binding signal,HOXA2 [5],"12.2 upbm affinity estimate (log intensity, higher = more binding, comparable within an allelic series)"
same,binding signal,HOXA2 [6],"10.7 upbm affinity estimate (log intensity, higher = more binding, comparable within an allelic series)"
same,binding signal,HOXA2 [7],"10.7 upbm affinity estimate (log intensity, higher = more binding, comparable within an allelic series)"
CGGGTCGC,binding signal,VENTX [1],"8.13 upbm affinity estimate (log intensity, higher = more binding, comparable within an allelic series)"
same,binding signal,VENTX [2],"8.41 upbm affinity estimate (log intensity, higher = more binding, comparable within an allelic series)"
same,binding signal,VENTX [3],"8.28 upbm affinity estimate (log intensity, higher = more binding, comparable within an allelic series)"
same,binding signal,NKX2-6 [8],"9.33 upbm affinity estimate (log intensity, higher = more binding, comparable within an allelic series)"
same,binding signal,MSX2 [9],"9.47 upbm affinity estimate (log intensity, higher = more binding, comparable within an allelic series)"
same,binding signal,MSX2 [10],"9.59 upbm affinity estimate (log intensity, higher = more binding, comparable within an allelic series)"
same,binding signal,MSX2 [11],"9.55 upbm affinity estimate (log intensity, higher = more binding, comparable within an allelic series)"
CAGAGGGC,binding signal,VENTX [1],"8.16 upbm affinity estimate (log intensity, higher = more binding, comparable within an allelic series)"
same,binding signal,VENTX [2],"8.02 upbm affinity estimate (log intensity, higher = more binding, comparable within an allelic series)"
same,binding signal,VENTX [3],"8.12 upbm affinity estimate (log intensity, higher = more binding, comparable within an allelic series)"
same,binding signal,HOXB6 [12],"9.04 upbm affinity estimate (log intensity, higher = more binding, comparable within an allelic series)"
same,binding signal,HOXB6 [13],"9.01 upbm affinity estimate (log intensity, higher = more binding, comparable within an allelic series)"
CACTAATG,binding signal,VENTX [1],"11.7 upbm affinity estimate (log intensity, higher = more binding, comparable within an allelic series)"
same,binding signal,VENTX [2],"12.3 upbm affinity estimate (log intensity, higher = more binding, comparable within an allelic series)"
same,binding signal,VENTX [3],"11.6 upbm affinity estimate (log intensity, higher = more binding, comparable within an allelic series)"
same,binding signal,HOXA2 [4],"12.1 upbm affinity estimate (log intensity, higher = more binding, comparable within an allelic series)"
same,binding signal,HOXA2 [5],"13.2 upbm affinity estimate (log intensity, higher = more binding, comparable within an allelic series)"
same,binding signal,HOXA2 [6],"10.9 upbm affinity estimate (log intensity, higher = more binding, comparable within an allelic series)"
same,binding signal,HOXA2 [7],"12.1 upbm affinity estimate (log intensity, higher = more binding, comparable within an allelic series)"
CCGCTGGC,binding signal,VENTX [1],"7.68 upbm affinity estimate (log intensity, higher = more binding, comparable within an allelic series)"
same,binding signal,VENTX [2],"7.51 upbm affinity estimate (log intensity, higher = more binding, comparable within an allelic series)"
same,binding signal,VENTX [3],"7.74 upbm affinity estimate (log intensity, higher = more binding, comparable within an allelic series)"
same,binding signal,HOXB6 [12],"8.89 upbm affinity estimate (log intensity, higher = more binding, comparable within an allelic series)"
same,binding signal,VAX1 [14],"6.67 upbm affinity estimate (log intensity, higher = more binding, comparable within an allelic series)"
same,binding signal,VAX1 [15],"7.05 upbm affinity estimate (log intensity, higher = more binding, comparable within an allelic series)"
same,binding signal,VAX1 [16],"6.73 upbm affinity estimate (log intensity, higher = more binding, comparable within an allelic series)"
same,binding signal,HOXB6 [13],"8.76 upbm affinity estimate (log intensity, higher = more binding, comparable within an allelic series)"
GCGGCCCC,binding signal,VENTX [1],"8.15 upbm affinity estimate (log intensity, higher = more binding, comparable within an allelic series)"
same,binding signal,VENTX [2],"8.27 upbm affinity estimate (log intensity, higher = more binding, comparable within an allelic series)"
same,binding signal,VENTX [3],"8.25 upbm affinity estimate (log intensity, higher = more binding, comparable within an allelic series)"
same,binding signal,HOXA2 [4],"6.96 upbm affinity estimate (log intensity, higher = more binding, comparable within an allelic series)"
same,binding signal,HOXA2 [5],"9.93 upbm affinity estimate (log intensity, higher = more binding, comparable within an allelic series)"
same,binding signal,HOXA2 [6],"10.3 upbm affinity estimate (log intensity, higher = more binding, comparable within an allelic series)"
same,binding signal,HOXA2 [7],"7.15 upbm affinity estimate (log intensity, higher = more binding, comparable within an allelic series)"
CCCGACCG,binding signal,VENTX [1],"8.21 upbm affinity estimate (log intensity, higher = more binding, comparable within an allelic series)"
same,binding signal,VENTX [2],"8.16 upbm affinity estimate (log intensity, higher = more binding, comparable within an allelic series)"
same,binding signal,VENTX [3],"8.1 upbm affinity estimate (log intensity, higher = more binding, comparable within an allelic series)"
same,binding signal,NKX2-6 [8],"9.21 upbm affinity estimate (log intensity, higher = more binding, comparable within an allelic series)"
same,binding signal,ALX3 [17],"7.73 upbm affinity estimate (log intensity, higher = more binding, comparable within an allelic series)"
same,binding signal,ALX3 [18],"7.81 upbm affinity estimate (log intensity, higher = more binding, comparable within an allelic series)"
same,binding signal,ALX3 [19],"7.73 upbm affinity estimate (log intensity, higher = more binding, comparable within an allelic series)"
same,binding signal,ALX3 [20],"7.72 upbm affinity estimate (log intensity, higher = more binding, comparable within an allelic series)"
same,binding signal,ALX3 [21],"7.76 upbm affinity estimate (log intensity, higher = more binding, comparable within an allelic series)"
CGAGCCGC,binding signal,VENTX [1],"8.16 upbm affinity estimate (log intensity, higher = more binding, comparable within an allelic series)"
same,binding signal,VENTX [2],"8.17 upbm affinity estimate (log intensity, higher = more binding, comparable within an allelic series)"
same,binding signal,VENTX [3],"8.15 upbm affinity estimate (log intensity, higher = more binding, comparable within an allelic series)"
same,binding signal,ALX3 [17],"7.74 upbm affinity estimate (log intensity, higher = more binding, comparable within an allelic series)"
same,binding signal,NKX2-6 [22],"9.49 upbm affinity estimate (log intensity, higher = more binding, comparable within an allelic series)"
same,binding signal,ALX3 [18],"7.82 upbm affinity estimate (log intensity, higher = more binding, comparable within an allelic series)"
same,binding signal,ALX3 [19],"7.81 upbm affinity estimate (log intensity, higher = more binding, comparable within an allelic series)"
same,binding signal,NKX2-6 [23],"9.16 upbm affinity estimate (log intensity, higher = more binding, comparable within an allelic series)"
same,binding signal,ALX3 [20],"7.75 upbm affinity estimate (log intensity, higher = more binding, comparable within an allelic series)"
same,binding signal,ALX3 [21],"7.79 upbm affinity estimate (log intensity, higher = more binding, comparable within an allelic series)"
CTGGCAGC,binding signal,VENTX [1],"8.09 upbm affinity estimate (log intensity, higher = more binding, comparable within an allelic series)"
same,binding signal,VENTX [2],"8.14 upbm affinity estimate (log intensity, higher = more binding, comparable within an allelic series)"
same,binding signal,VENTX [3],"8.07 upbm affinity estimate (log intensity, higher = more binding, comparable within an allelic series)"
CCACGCGC,binding signal,VENTX [1],"8.13 upbm affinity estimate (log intensity, higher = more binding, comparable within an allelic series)"
same,binding signal,VENTX [2],"8.26 upbm affinity estimate (log intensity, higher = more binding, comparable within an allelic series)"
same,binding signal,VENTX [3],"8.14 upbm affinity estimate (log intensity, higher = more binding, comparable within an allelic series)"
same,binding signal,HOXB6 [12],"9.05 upbm affinity estimate (log intensity, higher = more binding, comparable within an allelic series)"
same,binding signal,HOXB6 [13],"8.96 upbm affinity estimate (log intensity, higher = more binding, comparable within an allelic series)"
